The test system of assay [1] is TRPC4 beta (transient receptor potential cation channel C4), mouse. Put plainly: TRPC4 cation channel opening, retest – cell-based, Fluo4 calcium, HEK293 TRPC4beta/mu-opioid, duplicates, 10 µM, confirmation (AID 2426;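 active means fluorescence ratio normalized to control raised more than 50% in primary screen plus both repeat runs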). As to conditions: Fluo4 calcium fluorescence, at 10 µM; stronger effect = higher value.
Assay [2] relates to transient receptor potential cation channel C4 beta (TRPC4), mouse. Description: TRPC4 cation channel opening, second retest – cell-based, second round, Fluo4, HEK293 TRPC4beta/mu-opioid, 1 µM, confirmation (AID 2461;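 active means primary screen active and over 50% activation in each of two duplicate runs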). The following applies: Fluo4 calcium fluorescence, at 1 µM; stronger effect = higher value.
For assay [3], the system named is TRPC4 (transient receptor potential cation channel C4 beta), mouse. Put plainly: potentiation of DAMGO EC20 TRPC4 response – cell-based, second round, Fluo-4, HEK293 TRPC4beta/mu-opioid, 1 µM, confirmation (AID 2554;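 active means primary screen hit whose fluorescence ratio, in both repeats, exceeds the weak agonist control mean by 3 SD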). As to conditions: DAMGO EC20, Fluo-4 calcium flux, at 1 µM; stronger effect = higher value. On the technique in general: Calcium flux is commonly read through the fluorescence of an indicator in the cells.

For assay [4], the system named is TRPC4 beta (transient receptor potential cation channel C4), mouse. Description: potentiation of DAMGO EC20 TRPC4 response – cell-based, Fluo-4, HEK293 TRPC4beta/mu-opioid, confirmation (AID 2555;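 active means primary screen hit whose calcium fluorescence ratio, in both repeats, exceeds the weak agonist control mean by 3 SD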). The following applies: DAMGO EC20, Fluo-4 calcium flux, at 10 µM; stronger effect = higher value.
Assay [5] has as its target Short transient receptor potential channel 4 (Mus musculus) (UniProt Q9QUQ5). Description: blockers of DAMGO-evoked TRPC4 calcium flux – cell-based, Fluo4, HEK293 TRPC4beta/mu-opioid, confirmation (AID 2636). The following applies: at 10 µM; stronger effect = higher value.
Assay [6] shares this target. Put plainly: blockers of DAMGO-evoked TRPC4 calcium flux – cell-based, second round, Fluo4, HEK293 TRPC4beta/mu-opioid, 1 µM, confirmation (AID 2637;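 active means calcium signal ratio cut to more than 3 SD under the fully stimulated control mean yet still positive, in both repeats and the primary screen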;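 on inhibition: percent of integrated ratio relative to wells lacking test compound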). The following applies: at 1 µM; stronger effect = higher value.
Assay [7] shares this target. Description: calcium entry via TRPC4 opening agents – cell-based, HEK293 TRPC4/mu-opioid, Fluo-4 calcium, dose response (AID 434937;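 active means primary screen activator hit with a dose response curve and TRPC4 channel activation at any tested dose; inactive means no activation, no dose response, or not a primary hit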).
Assay [8] has the same target. Put plainly: potentiation of DAMGO-evoked TRPC4 calcium signal – cell-based, HEK293 TRPC4/mu-opioid, Fluo-4 calcium, EC20 DAMGO, dose response (AID 434941;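 active means earlier screen potentiator hit that boosts the TRPC4 ion channel at some dose, with a dose response; inactive means no potentiation, no dose response, or not a prior hit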;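 further: calcium entry triggered by an EC20 dose of DAMGO at the co-expressed mu-opioid receptor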).
Assay [9] addresses Short transient receptor potential channel 6 (Mus musculus) (UniProt Q61143). Description: TRPC6 blockade by TRPC4 inhibitor hits – cell-based, HEK293, membrane potential dye, duplicate, selectivity assay for TRPC4 inhibitor project, confirmation (AID 434948;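 active means active in primary screen and both duplicates, each dropping signal beyond three positive-control SD with fluorescence still positive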). As to conditions: HEK293 TRPC6, membrane potential dye fluorescence, at 10 µM; inhibition: stronger effect = higher value, stimulated with maximal-effect acetylcholine unless noted; outcome: stimulated with maximal-effect acetylcholine unless noted.

The target is the same in assay [10]. Put plainly: TRPC6 opening by TRPC4 activator hits – cell-based, HEK293, membrane potential dye, duplicate, selectivity assay for TRPC4 activator project, confirmation (AID 434950;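 active means membrane potential signal rise above negative control mean plus 3 SD in both duplicates, also active in the earlier TRPC4 screen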). The following applies: HEK293 TRPC6, membrane potential fluorescence, at 10 µM; activation: stronger effect = higher value; outcome: activation.
For assay [11] the target is unchanged. Description: positive modulators of mouse TRPC6 channel – HEK293 cells, membrane potential dye, duplicate, selectivity assay for TRPC4 potentiator project, confirmation (AID 434952;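 active means compound raising the membrane signal above positive-control mean plus 3 SD in both repeats, and a primary screen hit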). As to conditions: HEK293 TRPC6, membrane potential dye fluorescence, at 10 µM; maximal acetylcholine added after compound unless noted.
Assay [12] has as its target Short transient receptor potential channel 4 (Mus musculus) (UniProt Q9QUQ5). Put plainly: calcium flux activators in TRPC4/5HT1a cells, counter-screen for TRPC4 activator project, cell-based, second counter screen, HEK293 TRPC4/5HT1a, Fluo-4 (AID 434977;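 active means calcium signal rise above buffer-control mean plus 5 SD in both duplicates, and also a hit in the primary screen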). As to conditions: Fluo-4 calcium flux, at 10 µM; stronger effect = higher value.
Assay [13] can be described thus: serotonin-gated TRPC4 signal block – cell-based, second counter screen, HEK293 TRPC4/5HT1a, Fluo-4, counter-screen for TRPC4 inhibitor project, confirmation (AID 434978;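 active means primary screen active whose calcium signal fell more than 3 SD beyond the full-serotonin control mean in both duplicate plates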;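 on outcome: serotonin given first at submaximal then at maximal dose after compound preincubation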). As to conditions: Fluo-4 calcium flux, at 10 µM; inhibition: stronger effect = higher value, serotonin added to trigger calcium flux unless noted; outcome: serotonin added to trigger calcium flux unless noted.

The test system of assay [14] is TRPC4 (mouse), co-expressed with 5HT1a in HEK293. Put plainly: enhancement of serotonin-evoked TRPC4 response – cell-based, second counter screen, HEK293 TRPC4/5HT1a, Fluo-4, counter-screen for TRPC4 potentiator project, confirmation (AID 434979;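 active means signal rise over 3 SD above mean of control wells given weak agonist, in both repeats and first screen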). The following applies: Fluo-4 calcium flux, at 10 µM; outcome: serotonin added at its EC20 dose unless noted; potentiation: stronger effect = higher value, serotonin added at its EC20 dose unless noted. (In general: The purpose of a counterscreen is to sort out artefacts and off-target activity.)

The nature of assay [15]: nonspecific calcium rise without TRPC4 – cell-based, HEK293 mu-opioid receptor line, counter-screen for TRPC4 activator project, confirmation (AID 449723;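 active means hit in primary screen, with calcium signal over 5 SD above buffer well mean in both duplicates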;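 further: counter screen cells carry the mu-opioid receptor alone and lack TRPC4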). As to conditions: HEK293 mu-opioid cells, Fluo-4 calcium fluorescence, at 10 µM; stronger effect = higher value.
Assay [16] can be described thus: nonspecific potentiation of DAMGO calcium response – cell-based, HEK293 mu-opioid receptor line, counter-screen for TRPC4 allosteric potentiator project, confirmation (AID 449724;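 active means calcium signal rise more than 3 SD above the low-dose agonist control mean, in both duplicate plates and the primary screen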;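 further: HEK293 cells carrying mu-opioid receptor only with no TRPC4 channel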). The following applies: HEK293 mu-opioid receptor cells, Fluo-4 calcium flux, at 10 µM; compound added before EC20 DAMGO stimulus unless noted.
The target in assay [17] is Short transient receptor potential channel 4 (Mus musculus) (UniProt Q9QUQ5). Description: block of DAMGO-driven TRPC4 calcium entry – cell-based, HEK293 TRPC4/mu-opioid, Fluo-4 calcium, dose response (AID 434942;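 active means primary screen inhibitor hit that blocks the TRPC4 channel at some tested dose, yielding a dose curve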).
Short transient receptor potential channel 4 (Mus musculus), sequence (Q9QUQ5 whole entry, looked up): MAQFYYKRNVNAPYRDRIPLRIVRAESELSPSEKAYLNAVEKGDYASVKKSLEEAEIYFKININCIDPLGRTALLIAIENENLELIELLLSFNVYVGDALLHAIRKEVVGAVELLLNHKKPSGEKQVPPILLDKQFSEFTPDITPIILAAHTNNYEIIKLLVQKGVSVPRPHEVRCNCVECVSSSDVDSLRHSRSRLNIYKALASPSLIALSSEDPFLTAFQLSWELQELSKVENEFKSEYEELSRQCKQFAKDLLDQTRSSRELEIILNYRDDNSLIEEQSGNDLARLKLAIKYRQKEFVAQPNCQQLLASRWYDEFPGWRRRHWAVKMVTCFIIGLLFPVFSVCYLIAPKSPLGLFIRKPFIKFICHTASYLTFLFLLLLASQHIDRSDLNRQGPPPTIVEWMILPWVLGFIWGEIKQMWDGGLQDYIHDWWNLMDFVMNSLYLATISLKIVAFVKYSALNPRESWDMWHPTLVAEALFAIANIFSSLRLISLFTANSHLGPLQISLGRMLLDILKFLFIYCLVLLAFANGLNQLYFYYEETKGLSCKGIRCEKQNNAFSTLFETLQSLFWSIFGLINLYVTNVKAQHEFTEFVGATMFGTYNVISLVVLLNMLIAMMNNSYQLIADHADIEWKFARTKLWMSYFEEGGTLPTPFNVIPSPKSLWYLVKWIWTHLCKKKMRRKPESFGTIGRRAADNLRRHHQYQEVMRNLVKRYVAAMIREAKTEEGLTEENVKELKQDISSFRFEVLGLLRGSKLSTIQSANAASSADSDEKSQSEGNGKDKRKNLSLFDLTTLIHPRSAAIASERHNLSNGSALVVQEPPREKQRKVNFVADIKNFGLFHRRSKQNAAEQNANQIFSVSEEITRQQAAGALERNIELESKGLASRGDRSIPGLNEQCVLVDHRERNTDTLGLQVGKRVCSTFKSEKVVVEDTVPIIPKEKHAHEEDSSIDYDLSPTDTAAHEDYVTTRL

Structures are written as SMILES. For part of these data: Potency and affinity values are given separately. Calls of active or inactive are those of the source.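 How the source made its calls, unless noted: active means calcium signal cut by more than 3 SD below the full-agonist control yet still positive, in both repeats and the earlier primary screen; inactive means the rest.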

Short transient receptor potential channel 6 (Mus musculus), sequence (Q61143 whole entry, looked up): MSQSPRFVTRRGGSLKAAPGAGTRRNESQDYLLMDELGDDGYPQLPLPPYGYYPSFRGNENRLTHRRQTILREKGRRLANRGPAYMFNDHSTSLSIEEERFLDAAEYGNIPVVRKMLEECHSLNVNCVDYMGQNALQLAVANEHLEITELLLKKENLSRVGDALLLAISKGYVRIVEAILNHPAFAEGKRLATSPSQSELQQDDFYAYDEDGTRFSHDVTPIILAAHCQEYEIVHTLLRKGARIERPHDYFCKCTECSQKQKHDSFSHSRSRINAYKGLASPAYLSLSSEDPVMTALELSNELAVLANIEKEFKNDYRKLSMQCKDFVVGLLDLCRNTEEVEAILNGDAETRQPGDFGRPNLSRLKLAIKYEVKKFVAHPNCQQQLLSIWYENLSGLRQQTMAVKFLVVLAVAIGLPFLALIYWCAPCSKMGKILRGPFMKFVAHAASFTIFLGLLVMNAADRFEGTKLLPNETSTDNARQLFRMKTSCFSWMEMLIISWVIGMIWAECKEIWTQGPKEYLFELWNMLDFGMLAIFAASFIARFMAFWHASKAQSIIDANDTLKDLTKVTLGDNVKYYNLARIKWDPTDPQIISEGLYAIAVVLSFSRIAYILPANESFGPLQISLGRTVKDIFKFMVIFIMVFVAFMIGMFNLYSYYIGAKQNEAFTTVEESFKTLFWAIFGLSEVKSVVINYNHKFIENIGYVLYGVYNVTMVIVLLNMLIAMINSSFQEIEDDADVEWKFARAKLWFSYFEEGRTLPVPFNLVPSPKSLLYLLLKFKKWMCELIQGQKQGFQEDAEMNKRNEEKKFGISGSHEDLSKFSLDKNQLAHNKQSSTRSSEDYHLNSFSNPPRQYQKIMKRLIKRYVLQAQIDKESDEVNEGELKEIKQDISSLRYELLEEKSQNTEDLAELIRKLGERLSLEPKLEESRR

Broadly, the inhibition is how much of the control response was suppressed. Consider `CC(=O)OC1(c2ccccc2)CCN(C2CCCCC2)CC1C` (stereo not given), for which the result in [1], in [2], in [3], in assay [4], in [6] and in assay [7] was inactive. Moreover, the outcome in assay [8], in [10], in [12] and in assay [15] was inactive. The inhibition in [5] was 91% (active). Moreover, the outcome in [9], in assay [11], in assay [13], in assay [14] and in assay [16] was “inactive [setting not given]” in each case.

On to `c1ccc2nc(OCCN3CC3)ccc2c1`, for which the result in [1], in assay [2], in assay [3], in assay [5], in assay [6] and in [7] was inactive. Moreover, the result in assay [8], in assay [17], in [9], in [10], in assay [11] and in assay [12] was inactive. Further, the result in assay [13], in assay [15] and in [16] was inactive. For the same compound, the figures for the potentiation in [4] and in assay [14] were 17% (active) and 16.5% (active), respectively.

For `CCN(CC)c1ccc([N+](=O)[O-])c2cccnc12`, the result in [1], in [2], in assay [3], in [4], in [6] and in assay [7] was inactive. In addition, the result in [8], in assay [9], in assay [10], in assay [11], in assay [12] and in assay [14] was inactive. In addition, the result in assay [15] and in assay [16] was inactive. The inhibition in assay [5] is 93% (active); in assay [13] it was 28% (active).

With `Cc1ccc(C2CN(C)CC2C(=O)c2ccc(F)cc2)cc1` (stereo not given), the result in [1], in assay [2], in assay [3], in assay [4], in assay [7] and in [8] was inactive. For the same compound, the result in [9], in [10], in assay [11], in [12], in assay [14] and in [15] was inactive. Also, the result in assay [16] was inactive. Moreover, the inhibition was 87% (active) in assay [5], 42% (active) in [6] and 38% (active) in assay [13].

Regarding `Cc1ccc(CN2C3CCCC2CC(NC(=S)NCc2ccccc2)C3)cc1` (stereo not given), the outcome in assay [1], in assay [2], in assay [3], in assay [4], in assay [6] and in assay [7] was inactive. The result in assay [8], in assay [9], in [10], in assay [11], in assay [12] and in [14] was inactive. Also, the result in assay [15] and in assay [16] was inactive. In addition, the figures for the inhibition in assay [5] and in assay [13] were 88% (active) and 36.3% (active), respectively.

On to `COc1ccc(OC)c(CN2CCCC(C(=O)c3sccc3C)C2)c1` (stereo not given), for which the outcome in assay [1], in assay [2], in assay [3], in [4], in assay [7] and in [8] was inactive. Moreover, the compound was classed as inactive in [9], in assay [10], in assay [11], in assay [12], in [14] and in [15]. In addition, the outcome in [16] was inactive. Moreover, the inhibition was 97% (active) in [5], 50% (active) in [6] and 25.9% (active) in assay [13].

With `CCNc1cc(N2CCNCC2)ccc1[N+](=O)[O-]`, the result in assay [1], in [2], in [5], in assay [6], in assay [7] and in assay [8] was inactive. Besides, the outcome in [17], in [9], in assay [10], in assay [11], in assay [12] and in assay [13] was inactive. In addition, the result in assay [15] and in [16] was inactive. Moreover, the potentiation in assay [3] is 35% (active); in assay [4], 19% (active); in [14], 17.7% (active).

With `COc1ccc(C)cc1NC1=NC(C)(C)CS1`, the result in assay [1], in assay [2], in [3], in assay [4], in [7] and in assay [8] was inactive. Further, the compound was classed as inactive in [9], in assay [10], in assay [11], in assay [12], in assay [13] and in assay [14]. For the same compound, the outcome in assay [15] and in assay [16] was inactive. For the same compound, the inhibition in assay [5] is 89% (active); in assay [6], 42% (active).

Regarding `CCCCc1ncc(CN2CCCC(C(=O)c3ccc(SC)cc3)C2)[nH]1` (stereo not given), the result in assay [1], in assay [2], in assay [3], in [4], in assay [7] and in assay [8] was inactive. The result in [9], in [10], in assay [11], in [12], in assay [14] and in assay [15] was inactive. Moreover, the outcome in assay [16] was inactive. Moreover, the inhibition in assay [5] was 90% (active); in [6] it was 45% (active); in assay [13], 41.9% (active).

On to `COc1ccc2[nH]cc(CCN(C)C)c2c1`, for which the outcome in assay [1], in [2], in assay [4], in assay [5], in assay [6] and in assay [7] was inactive. Moreover, the result in assay [17], in [10], in assay [12] and in [15] was inactive. For the same compound, in [3], the potentiation is 7% (active). In addition, the outcome in assay [9], in assay [11], in assay [13], in [14] and in [16] was “inactive [setting not given]” each time.

Turning to `COc1ccc(CN2CCCC(C(=O)c3sccc3C)C2)cc1O` (stereo not given), the result in [1], in [2], in [3], in assay [4], in assay [6] and in assay [7] was inactive. The outcome in assay [8], in [9], in assay [10], in [11], in assay [12] and in assay [14] was inactive. The outcome in assay [15] and in [16] was inactive. Moreover, the inhibition in assay [5] was 90% (active); in assay [13] it was 21.3% (active).

Regarding `O=C(c1ccc(Cl)cc1)C1CCCN(C2CCSCC2)C1` (stereo not given), the outcome in assay [1], in assay [2], in assay [3], in assay [4], in assay [7] and in [8] was inactive. Besides, the outcome in assay [9], in [10], in assay [11], in assay [12], in [14] and in assay [15] was inactive. For the same compound, the outcome in assay [16] was inactive. Further, the inhibition is 86% (active) in assay [5], 64% (active) in [6] and 31.4% (active) in assay [13].

Consider `COc1ccc(O)c(CN2CCCC(C(=O)c3sccc3C)C2)c1` (stereo not given), for which the outcome in [1], in [2], in assay [3], in assay [4], in assay [6] and in assay [7] was inactive. Moreover, the outcome in [8], in assay [9], in [10], in [11], in [12] and in assay [14] was inactive. Also, the outcome in assay [15] and in assay [16] was inactive. Besides, the inhibition was 92% (active) in [5] and 29.4% (active) in assay [13].

Values taken from PubChem BioAssay.
